Vc quorum ag – induces V. cholerae light production without autoinducers | actives 0.16% (n = 350,000) | V. cholerae BH1578 lux reporter, luminescence, 6 h | AID 588436 | activation, % at 18.7 µM; in the data active = activation mostly above about 9.7%, no sharp cut-off; inconclusive = no clear call, values can overlap the other calls; inactive = mostly below about 3.7%
BoNT-A LC inh2 – inhibitors of Botulinum neurotoxin A light chain protease; multiplex microsphere protease substrate cleavage, flow cytometry; inhibition, % at 10 µM; actives 0.17% (n = 360,000)
Bead autofluor – counter-screen for toxin protease inhibitors: compound fluorescence; compound autofluorescence counterscreen, microsphere flow cytometry; active compounds read high; fluorescence intensity (concentration not given with the values); actives 3.1% (n = 360,000); AID 624483; in the data active = fluorescence intensity above about 16000; inconclusive = no clear call, values can overlap the other calls
Anthrax LF prot – anthrax lethal factor protease inhibition. P15917. multiplex microsphere protease cleavage assay, LF. inhibition, % at 10 µM. actives 0.12% (n = 360,000). AID 588501
MazF activator – activators of E. coli MazEF toxin-antitoxin RNase; P0AE70; FAM/BHQ RNA-DNA oligo cleavage fluorescence, 5 h; activation, % at 20 µM; actives 0.32% (n = 350,000); in the data active = activation above about 50%
BoNT F protease – blocks Botulinum neurotoxin F light chain protease; actives 0.22% (n = 360,000); inhibition, % at 10 µM; Multiplex microsphere protease cleavage assay, flow cytometry; AID 588497; in the data active = inhibition above about 35%, passing the limit was not always enough; inconclusive = no clear call, values can overlap the other calls
A number is an active result; - = inactive; ? = inconclusive; . = no result shown. Only some compounds are listed: those with a hit (about 3.9% of all), similar ones and a draw of the others. Cut-off read from the data, not from the text of the source, unless noted: active = inhibition above about 30%; inconclusive = no clear call, values can overlap the other calls; inactive = below that.

SMILES	Vc quorum ag	BoNT-A LC inh2	Bead autofluor	Anthrax LF prot	MazF activator	BoNT F protease
O=C(CN1CCN(CCN2C(=O)c3cccc4cccc(c34)C2=O)CC1)c1ccc(F)cc1	-	-	22837	-	-	-
CCCCN(C)c1c(C)nc2ccc(C(=O)NCc3ccc4c(c3)OCO4)cn12	-	-	-	-	.	-
Cc1ccc(S(=O)(=O)N2CCN(c3nc(CN4CCCC4)nc4sc(C)c(C)c34)CC2)cc1	-	-	-	-	-	-
Cc1cccc(NC(=O)c2cnc3n(c2=O)CCS3)c1	-	?	20823	-	-	-
Cc1ccc(-c2cn3cccnc3n2)cc1NC(=O)c1ccc(Br)o1	-	-	17184	-	-	-
O=C(CSCc1cccc(Cl)c1)NCc1ccc2c(c1)OCO2	-	-	21289	-	-	-
Cc1cc(Br)ccc1NC(=O)CN(C)C(=O)Cn1c(=O)cnc2ccccc21	-	-	-	-	-	-
CCN1/C(=C/C(C)=O)Sc2ccc(OC)cc21	-	-	-	-	-	-
Cc1cc(OCC(=O)N(Cc2ccco2)C2CCS(=O)(=O)C2)ccc1Cl (stereo not given)	-	-	-	-	-	?
CC(NC(=O)CSc1ncnc2nc[nH]c12)c1ccccc1 (stereo not given)	-	-	21770	-	-	-
Cc1nc2c(C(=O)NCc3ccco3)cnn2c(C)c1Cc1ccc(F)cc1Cl	-	?	21933	-	-	-
CS(=O)(=O)Nc1cccc(-c2cnc3ccccc3n2)c1	-	-	-	-	-	?
COCCn1c(SCC(=O)c2c(N)n(C3CC3)c(=O)[nH]c2=O)nnc1-c1cccc(C)c1	-	-	-	-	-	-
CCN(CC)C(=O)CSc1nnc(-c2ccco2)n1N	-	-	17289	-	-	-
COc1ccc(-c2cc(-c3cc(F)ccc3O)[nH]n2)cc1OC	-	?	22604	-	-	-
CCN(CCCNC(=O)C1CCC(=O)N1Cc1ccccc1Cl)c1cccc(C)c1 (stereo not given)	-	-	30276	-	-	-
CN(Cc1ccccc1)C(=O)c1ccccc1-c1ccccc1	-	-	-	-	-	-
Cc1cc(C)n(CC(=O)NNC(=O)c2ccc(OC(F)(F)F)cc2)n1	-	-	-	-	-	-
Cn1ncc(N=Cc2c(O)ccc3ccccc23)c1C(=O)Nc1cccc(Cl)c1	-	-	-	-	360.2	-
COC(=O)c1cn(C)c2ccc(S(=O)(=O)N3CCCC3)cc2c1=O	-	-	20045	-	-	-
Cc1cccn2cc(CNc3ccccc3)nc12	-	-	20732	-	-	-
CCNC(=O)n1nccc1C(C)Oc1ccccc1 (stereo not given)	-	-	21929	-	-	-
CCOc1ccccc1C1CC(=O)NC(SCC(=O)Nc2nccs2)=C1C#N (stereo not given)	-	-	-	-	-	-
Cc1cc2nc(SCC(=O)Nc3nonc3C)c3c(c2cc1C)CCCC3	-	?	22694	-	-	-
C=Cc1ccc2c(c1)N(C)C(=C)S2	-	-	-	-	-	-
SMILES	Vc quorum ag	BoNT-A LC inh2	Bead autofluor	Anthrax LF prot	MazF activator	BoNT F protease
CCOC(=O)C1(Cc2ccccc2C)CCCN(C(=O)CCc2cccnc2)C1 (stereo not given)	-	-	-	-	-	-
COC(=O)c1cccnc1-n1c(=O)c2cccnc2n(Cc2ccc(Cl)cc2)c1=O	-	-	22186	-	-	-
COC(=O)c1cc2sccc2n1Cc1ccc(C)cc1	-	-	24673	-	-	-
CC(C)C(OC(=O)C1CCCO1)C(=O)NC1CCCC1 (stereo not given)	-	-	18597	-	-	-
CN1CCN(C(=O)CCCOc2ccc(Cl)cc2Cl)CC1	-	-	17214	-	-	-
CCN(CC)C(=O)c1cccc(-c2csc(C(O)c3ccc(F)c(F)c3)n2)c1 (stereo not given)	-	-	-	-	.	-
CN(C)Cc1c(O)ccc2occ(C(=O)c3ccc(F)cc3)c12	-	-	-	-	-	-
O=S(=O)(Cc1ccccc1)NCc1ccccn1	-	-	21025	-	-	-
COc1cc(NC(=O)c2c(F)c(F)c(F)c(F)c2F)c(OC)cc1Cl	-	-	21733	-	-	-
CC(C)(C)N(Cc1ccccc1)C(=O)COC(=O)CNS(=O)(=O)c1ccc2ccccc2c1	-	-	-	-	-	-
COC(=O)C1=C(C)N(C)C(=S)NC1c1ccc(OC)cc1OC (stereo not given)	-	-	-	-	-	-
CCC/C(O)=C1\C(=O)CC(C)(C)CC1=Nc1cccc([N+](=O)[O-])c1	-	-	-	-	-	-
CC(C)Cn1nnc2c(=O)oc3ccccc3c21	-	?	24285	-	-	-

Screening data: PubChem BioAssay, several laboratories
